Reference: PubChem BioAssay (NCATS)
Values joined by “and” are separate entries in the source; they are usually repeats but may differ in a detail not shown here. Equal values may be shown once. Records with an inconclusive call do not appear. Active and inactive are the calls of the source. Unless noted, the call rests on the fitted dose curve; in most records, active means well fitted curve in the direction sought with a large enough effect; inconclusive means small, poorly fitted or top-dose-only effect, or another doubt; inactive means no such curve, though single readings can be large; an effect the other way counts as inactive or inconclusive.

Experiments:
MKL-2 = experiment: qHTS assay to identify novel small-molecules to repurpose for Merkel cell carcinoma treatment (AID 1296009); conditions: MCC and control cell lines, CellTiter-Glo viability, 72 h; series mostly up to 46 µM; further: nearly all actives have a fitted effect of over 60% in size; further: potency means the concentration at half of the fitted maximal effect
Method in brief: (§1)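 After compound transfer in DMSO, plates were kept 72 hr at 37 degree celsius. Luminescent ATP signal from CellTiter-Glo served as viability measure, normalized against DMSO and no-cell controls.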

UISO = experiment: as above; conditions: MCC and control cell lines, CellTiter-Glo viability, 72 h; series mostly up to 46 µM
Method in brief: as §1

WaGa = experiment: as above; conditions: MCC and control cell lines, CellTiter-Glo viability, 72 h; series mostly up to 46 µM
Method in brief: as §1

C33A = experiment: Primary qHTS to identify gynecologic anti-cancer compounds using libraries of approved drugs and bioactive compounds (AID 1345084); conditions: Gynecologic cancer cell panel viability, ATPlite luminescence, 48 h; series mostly up to 57.5 µM; further: nearly all actives have a fitted effect of over 55% in size; further: potency means the concentration at half of the fitted maximal effect
Method in brief: (§2)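 Five-point cytotoxicity, 48 h drug exposure at 37 C, 5% CO2, on cells seeded 16 h beforehand. ATP content read by ATPlite luminescence.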

CAOV3 = experiment: as above; conditions: Gynecologic cancer cell panel viability, ATPlite luminescence, 48 h; series mostly up to 57.5 µM
Method in brief: as §2

CASKI = experiment: as above; conditions: Gynecologic cancer cell panel viability, ATPlite luminescence, 48 h; series mostly up to 57.5 µM
Method in brief: as §2

Es-2 = experiment: as above; conditions: Gynecologic cancer cell panel viability, ATPlite luminescence, 48 h; series mostly up to 57.5 µM
Method in brief: as §2

HeLa = experiment: as above; conditions: Gynecologic cancer cell panel viability, ATPlite luminescence, 48 h; series mostly up to 57.5 µM
Method in brief: as §2

Hek293T = experiment: as above; conditions: Gynecologic cancer cell panel viability, ATPlite luminescence, 48 h, control line for the selectivity index; series mostly up to 57.5 µM
Method in brief: as §2

JEG-3 = experiment: as above; conditions: Gynecologic cancer cell panel viability, ATPlite luminescence, 48 h; series mostly up to 57.5 µM
Method in brief: as §2

PA-1 = experiment: as above; conditions: Gynecologic cancer cell panel viability, ATPlite luminescence, 48 h; series mostly up to 57.5 µM
Method in brief: as §2

SKOV3 = experiment: as above; conditions: Gynecologic cancer cell panel viability, ATPlite luminescence, 48 h; series mostly up to 57.5 µM
Method in brief: as §2

Tov-21-G = experiment: as above; conditions: Gynecologic cancer cell panel viability, ATPlite luminescence, 48 h; series mostly up to 57.5 µM
Method in brief: as §2

[1] = Drug repurposing screens with cells derived from glioblastoma tumor samples (AID 1345199); conditions: GBM patient neurospheres viability, ATP luminescence, 48 h; further: nearly all actives have a fitted effect of over 40% in size; further: potency means the concentration at half of the fitted maximal effect; on activity, negative = cell killing: on the % scale 0 is the no-effect control and ±100 the full control effect
Method in brief: (§3)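 Four patient lines of CD133+ GBM neurospheres were screened at several concentrations; hits were retested in those lines plus three slower-growing GBM lines, using 48-hour treatment and ATP-based viability.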

OV90 = experiment: Primary qHTS to identify gynecologic anti-cancer compounds using libraries of approved drugs and bioactive compounds (AID 1345084); conditions: Gynecologic cancer cell panel viability, ATPlite luminescence, 48 h; series mostly up to 57.5 µM; further: nearly all actives have a fitted effect of over 55% in size; further: potency means the concentration at half of the fitted maximal effect
Method in brief: as §2

Tov112D = experiment: as above; conditions: Gynecologic cancer cell panel viability, ATPlite luminescence, 48 h; series mostly up to 57.5 µM
Method in brief: as §2

astro = experiment: Drug repurposing screens with cells derived from glioblastoma tumor samples (AID 1345199); conditions: viability, ATP luminescence, 48 h; series mostly up to 45.9 µM; further: nearly all actives have a fitted effect of over 40% in size; further: potency means the concentration at half of the fitted maximal effect; on activity, negative = cell killing: on the % scale 0 is the no-effect control and ±100 the full control effect
Method in brief: as §3

[2] = biological target: Nuclear receptor subfamily 1 group I member 2 (Rattus norvegicus) (UniProt Q9R1A7); experiment: qHTS assay for small molecule activators of the rat pregnane X receptor (rPXR) signaling pathway (AID 651751; call rule not given here; further: 0% is about no effect); conditions: rPXR reporter cells, luciferase (One-Glo), 24 h
Nuclear receptor subfamily 1 group I member 2 (Rattus norvegicus), sequence (Q9R1A7 whole entry, looked up): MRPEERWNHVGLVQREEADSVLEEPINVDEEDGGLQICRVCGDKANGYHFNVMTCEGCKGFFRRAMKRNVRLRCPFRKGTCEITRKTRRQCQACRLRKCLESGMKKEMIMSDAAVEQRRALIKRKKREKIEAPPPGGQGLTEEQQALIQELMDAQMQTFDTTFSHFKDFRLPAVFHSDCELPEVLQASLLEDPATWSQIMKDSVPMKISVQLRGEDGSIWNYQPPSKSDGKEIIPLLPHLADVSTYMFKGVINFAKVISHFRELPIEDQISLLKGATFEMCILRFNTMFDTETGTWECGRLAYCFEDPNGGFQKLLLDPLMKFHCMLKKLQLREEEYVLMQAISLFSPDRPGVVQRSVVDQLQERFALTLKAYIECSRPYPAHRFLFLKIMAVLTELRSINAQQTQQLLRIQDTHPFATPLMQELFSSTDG

[3] = qHTS assay to identify inhibitors of the type 1 interferon - major histocompatibility complex class I in skeletal muscle: Counter screen cell viability and HiBit confirmation (AID 1347412); conditions: iHSKM muscle cells + IFN-b, HiBiT or CellTiter-Glo, 24 h; further: potency means the concentration at half of the fitted maximal effect; nearly all actives have a fitted effect of over 60% in size
Method in brief: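 Duplicate plates, pinned identically: one read for HiBiT-tagged endogenous HLA-B luminescence, the other for ATP-content viability via CellTiter Glo. Cells were genome-engineered human myoblasts given 4 ng/ml IFN-b; compounds 12-pt, 1:3 from 46 uM final; 24 hr exposure.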

[4] = at 45.9 µM (top of the series), tumour line B
[5] = at 45.9 µM (top of the series), tumour line D
[6] = at 46 µM (top of the series), tumour line A
[7] = at 46.1 µM (top of the series), tumour line C

NC1=NCC2c3ccccc3Cc3ccccc3N12 (centres undefined)
inactive: Potency (MKL-2) | Potency (UISO) | Potency (WaGa) | Potency (C33A) | Potency (CAOV3) | Potency (CASKI) | Potency (Es-2) | Potency (HeLa) | Potency (Hek293T) | Potency (JEG-3) | Potency (PA-1) | Potency (SKOV3) | Potency (Tov-21-G) | activity, negative = cell killing [1, 4] -23.2%
active: Potency ([1]; tumour line A) 12.6 µM

NC(=O)N1c2ccccc2C=Cc2ccccc21
inactive: Potency (MKL-2) | Potency (UISO) | Potency (WaGa) | Potency (C33A) | Potency (CAOV3) | Potency (CASKI) | Potency (Es-2) | Potency (HeLa) | Potency (Hek293T) | Potency (JEG-3) | Potency (OV90) | Potency (PA-1) | Potency (Tov-21-G) | Potency (Tov112D) | activity, negative = cell killing [1, 4] -0.221% | activity, negative = cell killing [1, 5] -27.4% | activity, negative = cell killing [1, 6] -32.7% | activity, negative = cell killing [1, 7] -16.6% | Potency (astro) | max response [2] 5.91% and 3.5%

NC(=O)c1cn(Cc2c(F)cccc2F)nn1
inactive: Potency (MKL-2) | Potency (UISO) | Potency (WaGa) | Potency (C33A) | Potency (CAOV3) | Potency (CASKI) | Potency (Es-2) | Potency (Hek293T) | Potency (JEG-3) | Potency (OV90) | Potency (PA-1) | Potency (SKOV3) | Potency (Tov-21-G) | Potency (Tov112D) | activity, negative = cell killing [1, 4] -2.3% | activity, negative = cell killing [1, 5] -3.04% | activity, negative = cell killing [1, 6] -26.2% | activity, negative = cell killing [1, 7] -19.6%

CCN1CCC[C@H]1CNC(=O)c1c(O)c(Cl)cc(Cl)c1OC
inactive: Potency (MKL-2) | Potency (UISO) | Potency (WaGa) | Potency (C33A) | Potency (CAOV3) | Potency (CASKI) | Potency (Es-2) | Potency (HeLa) | Potency (Hek293T) | Potency (JEG-3) | Potency (OV90) | Potency (PA-1) | Potency (Tov-21-G) | Potency (Tov112D) | activity, negative = cell killing [1, 4] -11.9% | activity, negative = cell killing [1, 5] 3.21% | activity, negative = cell killing [1, 7] 9.16% | Potency (astro)

C[n+]1cc2c3c(ccc2c2ccc4cc5c(cc4c21)OCO5)OCO3
active: Potency (MKL-2) 0.651 µM | Potency (UISO) 1.3 µM | Potency (WaGa) 1.03 µM | Potency (C33A) 2 µM | Potency (Es-2) 8.91 µM | Potency (Hek293T) 8.91 µM | Potency (OV90) 11.2 µM | Potency (PA-1) 5.01 µM | Potency (SKOV3) 3.55 µM | Potency (Tov-21-G) 7.94 µM | Potency (Tov112D) 10 µM | Potency (astro) 4.47 µM | Potency ([3]; HiBiT) 1.11 µM | Potency ([3]; Viability) 2.22 µM

CC1=C(C)C(=O)C(CCCCC#CCCCC#CCO)=C(C)C1=O
inactive: Potency (CAOV3) | Potency (CASKI) | Potency (Es-2) | Potency (HeLa) | Potency (JEG-3) | Potency (OV90) | Potency (PA-1) | Potency (SKOV3) | Potency (Tov-21-G) | Potency (Tov112D)
active: Potency (MKL-2) 26.6 µM | Potency (WaGa) 21.1 µM

CN(C)CCN(Cc1cccs1)c1ccccn1
active: Potency ([1]; tumour line A) 8.91 µM
inactive: Potency (MKL-2) | Potency (UISO) | Potency (WaGa) | Potency (C33A) | Potency (CAOV3) | Potency (CASKI) | Potency (Es-2) | Potency (Hek293T) | Potency (JEG-3) | Potency (OV90) | Potency (PA-1) | Potency (SKOV3) | Potency (Tov-21-G) | Potency (Tov112D) | activity, negative = cell killing [1, 4] -18% | Potency (astro)
